Screens deposited in PubChem by The Scripps Research Institute Molecular Screening Center.
MITF primary: blocks human microphthalmia-associated transcription factor | AlphaScreen MITF homodimerization, bead proximity signal | inhibition, % at 2.6 µM | 650,000 tested, 0.91% active | AID 1259374; in the data active = inhibition above about 50%
GPR151 activ: activates the human receptor GPR151; Q8TDV0; PathHunter beta-arrestin GPR151 cells, luminescence; activation, % at 11.2 µM; 650,000 tested, 1% active; AID 1508602; in the data active = activation above about 4.9%
Target sequence (Q8TDV0 whole entry, looked up): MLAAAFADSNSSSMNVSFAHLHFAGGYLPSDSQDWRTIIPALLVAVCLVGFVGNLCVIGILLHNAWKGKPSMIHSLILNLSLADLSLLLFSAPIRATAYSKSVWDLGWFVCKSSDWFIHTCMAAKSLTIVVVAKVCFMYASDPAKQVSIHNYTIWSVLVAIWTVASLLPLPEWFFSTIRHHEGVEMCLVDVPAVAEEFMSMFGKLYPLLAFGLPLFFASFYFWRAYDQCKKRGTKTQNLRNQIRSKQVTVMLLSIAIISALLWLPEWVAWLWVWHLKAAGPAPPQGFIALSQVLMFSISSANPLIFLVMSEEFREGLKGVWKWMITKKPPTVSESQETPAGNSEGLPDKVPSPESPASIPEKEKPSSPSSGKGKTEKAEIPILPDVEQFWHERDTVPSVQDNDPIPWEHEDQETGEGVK
TEAD-YAP inh: TEAD-YAP interaction inhibition | AID 1259422 | 640,000 tested, 1.4% active | HEK-TIYL cells, TEAD-Gal4/YAP UAS-luciferase luminescence | inhibition, % at 9.12 µM; in the data active = inhibition above about 32%
FBW7 activator: human FBW7 E3 ligase activation, primary screen; Q969H0; AlphaScreen FBW7–phospho-cyclin E peptide binding, activator screen; normalized activity (activation), % at 26.1 µM; 650,000 tested, 0.13% active; in the data active = normalized activity above about 1.9%;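 also: purified mutant Fbw7 with reduced substrate affinity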
MITF inh conf: human MITF inhibition, confirmation. shares compounds with MITF primary. AlphaScreen MITF homodimerization, biotin/His-MITF beads. inhibition, % at 2.6 µM. 4,700 tested, 16% active;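 active = inhibition above a cutoff derived from the DMSO control wells, cut at about 28% in these data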;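 also: inhibitors lower the bead chemiluminescence by keeping MITF from dimerizing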
AlphaScreen intf2: counter-screen: compounds optically interfering with AlphaScreen; shares compounds with MITF primary; LysRS AlphaScreen counterscreen, signal interference, triplicate; inhibition, % at 2.6 µM; 4,700 tested, 7.6% active;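 active = inhibition above a cutoff derived from the DMSO control wells, cut at about 30% in these data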
A number is an active result; 0 = inactive; - = no result given. An excerpt weighted towards active compounds, which were near 3.5% of everything screened.

SMILES | MITF primary | GPR151 activ | TEAD-YAP inh | FBW7 activator | MITF inh conf | AlphaScreen intf2
CCOC(=O)c1c(NC(=O)NCc2ccccc2)sc2c1CCC2 | 0 | 0 | 0 | 0 | - | -
CCOC(=O)CCC(=O)N1CCC(Cn2cnc3ccccc32)CC1 | 59 | 0 | 0 | 0 | 0 | 0
COc1ccc(OC)c(CN2CCN(C3CCC(c4ccccc4)CC3)CC2)c1 (stereo not drawn) | 54 | 0 | 0 | 0 | 0 | 0
CNS(=O)(=O)c1cccc(C(=O)OCC(=O)c2cc(C)n(Cc3ccco3)c2C)c1 | 0 | 0 | 0 | 0 | - | -
O=C(O)CN1CC2([N+](=O)[O-])C=CCC([N+](=O)[O-])(C1)C2 (stereo not drawn) | 55 | 0 | 0 | 0 | 0 | 0
O=[N+]([O-])c1ccc(CN2CCN(c3cccc(Cl)c3)CC2)o1 | 0 | 0 | 0 | 0 | - | -
COCCNC(=O)CC(=O)N/N=C/c1cccc(OC)c1 | 0 | 0 | 0 | 0 | - | -
CC(C)(C)NCCOCCOc1ccccc1-c1ccccc1 | 63 | 0 | 0 | 0 | 0 | 0
N#Cc1ccc(CSCC(=O)NN=C2CCCC2)cc1 | 51 | 0 | 0 | 0 | 0 | 0
CCn1c(=O)c2c(nc3n2CCCN3c2ccc(Br)cc2)n(C)c1=O | 0 | 0 | 0 | 0 | - | -
OCCN(Cc1ccccc1)Cc1ccccc1F | 61.4 | 0 | 0 | 0 | 0 | 0
Cc1[nH]n(-c2nc3ccccc3[nH]2)c(=O)c1C1OC(=O)c2ccccc21 (stereo not drawn) | 90.9 | 0 | 0 | 0 | 70.9 | 99.7
Cc1ccc(-c2csc3nc(CNCCN(C)C)[nH]c(=O)c23)cc1 | 95.6 | 0 | 0 | 0 | 0 | 83.4
CCOC(=O)CC1C(C(=O)OCC)=[N+]([O-])OC1C(=O)OCC (stereo not drawn) | 64 | 0 | 0 | 0 | 0 | 0
CCCCCn1c(SCc2cccc([N+](=O)[O-])c2)nc2cc(C(=O)NCCC3=CCCCC3)ccc2c1=O | 0 | 0 | 0 | 0 | - | -
CC(C)NC(=O)C1CCN(Cc2cccc(OCc3ccccc3)c2)CC1 | 57 | 0 | 0 | 0 | 0 | 0
Cc1ccc(S(=O)(=O)N2CCN(Cc3ccccc3Cl)CC2)cc1 | 57 | 0 | 0 | 0 | 0 | 0
CCC(=O)Nc1ccccc1C(=O)OCC(=O)c1cccc([N+](=O)[O-])c1 | 56 | 0 | 0 | 0 | 0 | 0
CCOC(=O)c1c(N)n(-c2ccc(C(=O)O)cc2)c2nc3ccccc3nc12 | 0 | 0 | 0 | 0 | - | -
CC1=C(C(=O)OC2CCCCC2)C(c2ccc(OCc3ccccc3)cc2)NC(=O)N1 (stereo not drawn) | 55 | 0 | 0 | 0 | 0 | 0
CCc1ccc(CN(C)CCc2ccccn2)cc1 | 89.3 | 0 | 0 | 0 | 0 | 0
Cc1cc(Cl)cc(Br)c1OCCCCn1cncn1 | 63 | 0 | 0 | 0 | 0 | 0
COc1cc(OC)c(OC)cc1CN1CCN(Cc2ccccn2)CC1 | 71 | 0 | 0 | 0 | 0 | 0
COc1ccc2nc(SCC(=O)Nc3ccccc3N3CCOCC3)c(C#N)cc2c1 | 0 | 0 | 0 | 0 | - | -
O=C(CNCCN1CCOCC1)Nc1ccc(OC(F)(F)F)cc1 | 60 | 0 | 0 | 0 | 0 | 0
SMILES | MITF primary | GPR151 activ | TEAD-YAP inh | FBW7 activator | MITF inh conf | AlphaScreen intf2
COc1cccc(C(=O)N2CCN(Cc3ccc(OC)c(Br)c3)CC2)c1 | 51.7 | 0 | 0 | 0 | 0 | 0
Cc1ccc2c(c1)N(C(=O)N1CCCC(C(=O)NCc3ccc(F)cc3)C1)CC(C)O2 (stereo not drawn) | 0 | 0 | 0 | 0 | - | -
CCN1CCN(CCOCCOc2ccccc2-c2ccccc2)CC1 | 64 | 0 | 0 | 0 | 0 | 0
CCc1ccccc1NC(=O)Cn1c(=O)c2cccn2c2ccccc21 | 0 | 0 | 0 | 0 | - | -
COc1ccc(-c2[nH]nc3c2C(c2ccccc2F)C(C#N)=C(N)O3)cc1OC (stereo not drawn) | 0 | 0 | 0 | 0 | - | -
O=C(CN1CCN(Cc2nc(-c3ccco3)cs2)CC1)N1CCCC1 | 59.9 | 0 | 0 | 0 | 0 | 0
c1ccc(CNc2nc(-c3cccs3)cs2)cc1 | 0 | 0 | 0 | 0 | - | -
CCOc1cccc(OCCOCCNC(C)(C)C)c1 | 67 | 0 | 0 | 0 | 0 | 0
Clc1ccc(N2CCN(Cc3ccc(Br)o3)CC2)cc1 | 58 | 0 | 0 | 0 | 0 | 0
COc1ccc(Cl)cc1NC(=O)C1CCCN1C(=O)OCc1ccccc1 (stereo not drawn) | 0 | 0 | 0 | 0 | - | -
Cc1ccc(S(=O)(=O)N2CCN(c3ccc([N+](=O)[O-])c(NC4CC4)c3)CC2)cc1 | 0 | 0 | 0 | 0 | - | -
Nc1cccc(-c2nccc(NCc3cccc(C(F)(F)F)c3)n2)c1 | 0 | 0 | 0 | 0 | - | -
O=C(c1cc(Cl)cc(Cl)c1)N1CCCCC1 | 62 | 0 | 0 | 0 | 0 | 0
C=CCNC(=S)NNC(=O)c1ccccc1OCCC | 0 | 0 | 0 | 0 | - | -
CC(C(=O)Nc1ccccc1-c1ccccc1)N1CCN(C)CC1 (stereo not drawn) | 68 | 0 | 0 | 0 | 0 | 0
CN(C)CCN(Cc1ccccc1)Cc1ccccc1O | 0 | 0 | 0 | 0 | - | -
CCCS(=O)(=O)N1CCN(Cc2cc(OC)c(O)c(OC)c2)CC1 | 56 | 0 | 0 | 0 | 0 | 0
CC(C)(C)NCCOCCOc1ccccc1I | 0 | 0 | 0 | 0 | - | -
CCCN(CCC)CCCN1C(=O)C2C(C(=O)Nc3ccc(F)c(Cl)c3)C3C=CC2(O3)C1C(=O)NC1CCCC(C)C1C (stereo not drawn) | 0 | 0 | 0 | 0 | - | -
O=C(NCc1ccco1)Nc1c[nH]c2cccnc2c1=O | 59 | 0 | 0 | 0 | 81 | 87
OCCNc1nc(Cl)nc2c1ncn2-c1ccccc1 | 0 | 0 | 0 | 0 | - | -
CN(C)CCN(C)Cc1ccc(F)c(F)c1 | 51 | 0 | 0 | 0 | 0 | 0
COc1ccccc1CNCC(=O)c1ccc(OC)c(OC)c1 | 68.4 | 0 | 0 | 0 | 0 | 0
COc1ccc(C2C(C#N)=C(N)Oc3ccc4ccccc4c32)cc1OC (stereo not drawn) | 0 | 0 | 0 | 0 | - | -
C=CCn1c(C)cc(C2=NNC(=Nc3ccccc3)SC2)c1C | 0 | 0 | 0 | 0 | - | -
SMILES | MITF primary | GPR151 activ | TEAD-YAP inh | FBW7 activator | MITF inh conf | AlphaScreen intf2
Cc1ccc2nc(C)c3c(c2c1)OC(CBr)C3 (stereo not drawn) | 0 | 0 | 0 | 0 | - | -
CC(=O)Oc1cc(-c2coc3cc(OC(C)=O)c(OC(C)=O)c(OC(C)=O)c3c2=O)cc(OC(C)=O)c1OC(C)=O | 73 | 0 | 0 | 0 | 0 | 0
COc1ccc(CN2CCN(C(=O)c3ccco3)CC2)cc1Br | 53.2 | 0 | 0 | 0 | 0 | 0
Cc1ccc(NC(=O)c2ccc(NCc3ccc(F)cc3)c([N+](=O)[O-])c2)c(C)c1 | 0 | 0 | 0 | 0 | - | -
COC(=O)c1ccc(/C=N/NC(=O)c2[nH]nc3c2CCc2ccccc2-3)cc1 | 0 | 0 | 0 | 0 | - | -
O=C(NC(=S)Nc1ccc2nn(-c3ccc(Cl)cc3)nc2c1)c1ccco1 | 0 | 0 | 0 | 0 | - | -
O=C(CC(NCc1ccccn1)C(=O)O)Nc1ccc(Oc2ccccc2)cc1 (stereo not drawn) | 90 | 0 | 0 | 0 | 95 | 100
CCOC(=O)c1c(NC(=O)CN2CCN(C)CC2)sc2c1CC(C)(C)NC2(C)C | 53 | 0 | 0 | 0 | 0 | 0
OCCCNc1ccc2ncc(-c3ccccc3Cl)n2n1 | 85.4 | 0 | 0 | 0 | 0 | 0
O=c1ccc(-c2ccc3cnc(Nc4ccc(-n5cnc(N6CCOCC6)n5)cc4)nc3c2)c[nH]1 | 60 | 0 | 0 | 0 | 0 | 0
CC1=Nc2cc(C(=O)NCCN3CCOCC3)ccc2Sc2ccc(Cl)cc21 | 0 | 0 | 0 | 0 | - | -
O=S(=O)(NCC1CCCO1)c1ccc(NS(=O)(=O)c2ccc(F)cc2)cc1 (stereo not drawn) | 0 | 0 | 0 | 0 | - | -
O=C(O)c1ccccc1-c1cc(C(=O)O)c2cc(Br)ccc2n1 | 0 | 0 | 0 | 0 | - | -
